Data from the supplement of paper PMC8371130.
Structures can show the parent of a compound that is named as a salt.

test system: HL-1; assay: relative cell viability (CellTiter-Glo) vs DMSO control (% of DMSO control); higher = more viable cells; conditions: oxygen condition: normoxia 72 h; 5000 nM
Summary of the method: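 Cell viability, normalised to vehicle-treated control cells, was read by CellTiter-Glo luminescence. For this, HL-1 mouse atrial cardiomyocytes were plated at 1000 cells per well in 384-well plates alongside compounds at 40, 200, 1000 or 5000 nM in 0.01% DMSO. After a day, plates either spent 48 h in a hypoxic workstation at 1% O2 and then 24 h reoxygenating in a normal incubator, or remained in normoxia for the same period.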

Row | SMILES | relative cell viability
1 | CCN(Cc1ccncc1)C(=O)C(CO)c1ccccc1 (stereo not given) [Tropicamide] | 104
2 | N=C(N)NC(=O)c1nc(Cl)c(N)nc1N [Amiloride hydrochloride] | 109
3 | NCCCC(O)(P(=O)(O)O)P(=O)(O)O [Alendronate] | 109
4 | CC(=O)Oc1ccccc1C(=O)O [Aspirin] | 122
5 | NC(=O)N1c2ccccc2CC(=O)c2ccccc21 [Oxcarbazepine] | 109
6 | CC(=O)OCC(=O)[C@@]12OC(C)(C)O[C@@H]1C[C@H]1[C@@H]3C[C@H](F)C4=CC(=O)C=C[C@]4(C)[C@@]3(F)[C@@H](O)C[C@@]12C [Fluocinonide] | 91.2
7 | CC(=O)[C@H]1CC[C@H]2[C@@H]3CC=C4C[C@@H](O)CC[C@]4(C)[C@H]3CC[C@]12C [Pregnenolone] | 107
8 | CCCOc1ccc(C(=O)OCCN(CC)CC)cc1N [Proparacaine HCl] | 106
9 | C=CC[C@@H]1/C=C(\C)C[C@H](C)C[C@H](OC)[C@H]2O[C@@](O)(C(=O)C(=O)N3CCCC[C@H]3C(=O)O[C@H](/C(C)=C/[C@@H]3CC[C@@H](O)[C@H](OC)C3)[C@H](C)[C@@H](O)CC1=O)[C@H](C)C[C@@H]2OC | 105
10 | O=C(Nc1ccc([N+](=O)[O-])cc1Cl)c1cc(Cl)ccc1O [Niclosamide] | 7.03
11 | CCCCCCCCOc1ccccc1C(=O)Nc1ccc(C(=O)OCC[N+](C)(CC)CC)cc1 [Otilonium Bromide] | 114
12 | C#C[C@]1(OC(C)=O)CC[C@H]2[C@@H]3CCC4=C[C@@H](OC(C)=O)CC[C@@H]4[C@H]3CC[C@@]21C [Ethynodiol diacetate] | 116
13 | N[C@@H]1CN(c2c(F)cc3c(=O)c(C(=O)O)cn([C@@H]4C[C@@H]4F)c3c2Cl)CC12CC2 [Sitafloxacin hydrate] | 108
14 | CCCCCCNC(=O)n1cc(F)c(=O)[nH]c1=O [Carmofur] | 15.1
15 | CCCC(CCC)C(=O)O [Divalproex sodium] | 118
16 | c1ccc2c(CC3=NCCN3)cccc2c1 [Naphazoline hydrochloride] | 102
17 | C[C@]12CC[C@@H]3c4ccc(O)cc4C[C@@H](CCCCCCCCC[S+]([O-])CCCC(F)(F)C(F)(F)F)[C@H]3[C@@H]1CC[C@@H]2O (stereo not given in full) [Fulvestrant] | 135
18 | N=C(N)Nc1ccc(C(=O)Oc2ccc3cc(C(=N)N)ccc3c2)cc1 [Nafamostat mesylate] | 107
19 | Cc1cn([C@H]2C[C@H](N=[N+]=[N-])[C@@H](CO)O2)c(=O)[nH]c1=O [Zidovudine] | 109
20 | O=C(O)Cc1cc(I)c(Oc2ccc(O)c(I)c2)c(I)c1 [Tiratricol] | 126
21 | C[C@@H](Oc1cc(-c2cnn(C3CCNCC3)c2)cnc1N)c1c(Cl)ccc(F)c1Cl [Crizotinib] | 52
22 | CC[C@H]1OC(=O)[C@H](C)[C@@H](O[C@H]2C[C@@](C)(OC)[C@@H](O)[C@H](C)O2)[C@H](C)[C@@H](O[C@@H]2O[C@H](C)C[C@H](N(C)C)[C@H]2O)[C@](C)(OC)C[C@@H](C)C(=O)[C@H](C)[C@@H](O)[C@]1(C)O [Clarithromycin] | 108
23 | S=c1[nH]cnc2nc[nH]c12 [Mercaptopurine] | 103
24 | CCOc1nc2cccc(C(=O)OC(C)OC(=O)OC3CCCCC3)c2n1Cc1ccc(-c2ccccc2-c2nn[nH]n2)cc1 (stereo not given) [Candesartan cilexetil] | 4.11
25 | NC12CC3CC(CC(C3)C1)C2 [Amantadine hydrochloride] | 84.9
